Screens deposited in PubChem BioAssay by National Center for Advancing Translational Sciences (NCATS).
This is a sample that favours compounds with a hit; in the whole collection about 12% have one here.
HP1b chromo inh = blocks HP1-beta chromodomain binding to methylated histone tails; P83916; AlphaScreen HP1-beta / biotin-H3K9me3 peptide binding; Potency, µM (titrated, usually from 114 µM), without a hit: at the top dose activity change, negative = inhibition, most hits filed as inhibitors; actives 0.56% (n = 390,000); AID 540317; further: nearly all actives have a fitted effect of over 70% in size
Target sequence (P83916 whole entry, looked up): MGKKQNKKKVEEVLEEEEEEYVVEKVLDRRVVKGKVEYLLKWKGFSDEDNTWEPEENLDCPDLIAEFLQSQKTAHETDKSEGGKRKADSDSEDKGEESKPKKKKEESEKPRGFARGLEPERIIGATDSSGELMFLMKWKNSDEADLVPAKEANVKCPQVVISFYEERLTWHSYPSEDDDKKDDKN
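Compound inhibition of the preformed complex between 50 nM HP1-beta and 50 nM biotinylated H3K9me3 peptide was read by AlphaScreen. Buffer was PBS pH 7.4 with 0.01% Tween-20. Incubations ran 30 min at room temperature, with 10 ug/mL donor/acceptor beads.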
JMJD2A Tudor inh = inhibitors of human JMJD2A Tudor domain. actives 4.4% (n = 390,000). Potency, µM (highest dose often 114 µM), inactives show at the highest dose activity change, negative = inhibition, most hits filed as inhibitors. AID 504339. O75164. AlphaScreen JMJD2A-Tudor / H3K4me3 peptide binding; further: on the % scale 0 is the no-effect control and ±100 the full control effect; nearly all actives have a fitted effect of over 50% in size
Sfp inh = blocks B. subtilis Sfp PPTase activity. Biochemical Sfp PPTase activity, qHTS. Potency, µM, for the others: largest response in the series, negative = inhibition, most hits filed as inhibitors. actives 3.5% (n = 310,000);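 further: the enzyme is Sfp with the accession as filed and its product quenches rhodamine fluorescence; 0% = enzyme reaction without inhibitor and -100% = no enzyme wells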
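Fluorescence-quenching assay with 15 nM Sfp, 5 uM rhodamine-CoA and 12.5 uM BHQ-2-labelled ybbR peptide in pH 7.6 Hepes/MgCl2 buffer. Enzyme was pre-incubated with compound for 15 min at room temperature. Rate was taken from the 30-min fluorescence change (525/598 nm).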
G9a inh = G9a (human) methyltransferase inhibition; G9a H3K9 monomethylation, AlphaScreen, 2 h; Potency, µM (doses to about 102 µM), for inactives: top-dose activity, negative = inhibition, actives largely listed as inhibitors; actives 8.8% (n = 350,000); AID 504332; further: on the % scale 0 is the no-effect control and ±100 the full control effect; nearly all actives have a fitted effect of over 75% in size
Target sequence (Q96KQ7 913-1193 limits assumed): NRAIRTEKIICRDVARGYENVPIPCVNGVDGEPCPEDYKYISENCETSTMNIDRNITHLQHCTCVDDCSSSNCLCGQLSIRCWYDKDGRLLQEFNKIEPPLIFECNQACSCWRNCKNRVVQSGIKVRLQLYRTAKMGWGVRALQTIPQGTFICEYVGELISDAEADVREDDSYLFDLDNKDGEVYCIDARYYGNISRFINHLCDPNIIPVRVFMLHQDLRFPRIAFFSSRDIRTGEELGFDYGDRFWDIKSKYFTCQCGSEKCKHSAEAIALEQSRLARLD
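Enzyme 20 nM + cpd, 15 min RT; add b-H3K9 pep 500 nM / SAM 20 uM; 2 h RT; anti-H3K9me1 Ab 0.5 ug/mL + SA donor / anti-rabbit acceptor beads 20 ug/mL each, 10 min; AlphaScreen read.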
BAZ2B block = inhibitors of human BAZ2B bromodomain; Potency, µM (doses to about 114 µM), without a hit: top-dose activity change, negative = inhibition, actives largely listed as inhibitors; AlphaScreen BAZ2B-H3K14Ac peptide displacement; AID 504333; actives 4.4% (n = 360,000); further: on the % scale 0 is the no-effect control and ±100 the full control effect; nearly all actives have a fitted effect of over 60% in size
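In this displacement format the biotinylated H3(5-23) peptide acetylated at Lys14 serves as ligand at 50 nM, with BAZ2B at 50 nM in PBS pH 7.4 containing 0.01% Tween-20. Donor and acceptor beads are 10 ug/mL final.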
* marks the source's active call; other numbers are inactive results; [ ] = dose if it differs, or a comment. The call rests on the fitted dose curve; in most records, active means well fitted curve in the direction sought with a large enough effect; inconclusive means small, poorly fitted or top-dose-only effect, or another doubt; inactive means no such curve, though single readings can be large; an effect the other way counts as inactive or inconclusive. Potency means the concentration at half of the fitted maximal effect.

What do the screens show for `Cc1ccc(CC(=O)NCc2nc(-c3cccc(C)c3)no2)cc1`?
HP1b chromo inh: 62%; JMJD2A Tudor inh: -9%; G9a inh: 12%[59 µM]; BAZ2B block: 2%

Results for COc1ccc(OCCC(=O)NC2CCCCC2)cc1 ?
HP1b chromo inh: 18%; JMJD2A Tudor inh: 4%; Sfp inh: 7%; G9a inh: 10%; BAZ2B block: -7%

Results for C=CCn1c(C(C)NC(=O)c2cccs2)n[nH]c1=S (configuration not stated) ?
HP1b chromo inh: 2%; JMJD2A Tudor inh: 18µM*; Sfp inh: -8%; G9a inh: 16µM*; BAZ2B block: 0%

Results for Cc1cccc(NC(=O)CSc2nc3ccccc3nc2N2CCCCC2)c1C ?
HP1b chromo inh: 55%; JMJD2A Tudor inh: 6%; G9a inh: 31%[59 µM]; BAZ2B block: 7%

How did O=C(Cc1cccs1)NNC(=S)NCc1ccco1 do in these assays?
HP1b chromo inh: 25%; JMJD2A Tudor inh: -17%; Sfp inh: 7%; G9a inh: 50µM*; BAZ2B block: -3%

Results for O=C(CSc1ccc(-c2ccco2)nn1)NCCc1ccccc1 ?
HP1b chromo inh: 51%; JMJD2A Tudor inh: -16%; Sfp inh: 32µM*; G9a inh: 35µM*; BAZ2B block: -6%

What do the screens show for `COc1ccc(-n2c(Cc3cccn3C)nnc2SCC(=O)Nc2cccc(F)c2)cc1`?
HP1b chromo inh: 8%; JMJD2A Tudor inh: inconclusive; Sfp inh: -15%; G9a inh: inconclusive; BAZ2B block: inconclusive

How did Cc1ccc[n+](-c2nc([O-])sc2/C=N/Nc2ccc([N+](=O)[O-])cc2)c1 do in these assays?
HP1b chromo inh: 4%; JMJD2A Tudor inh: -18%; Sfp inh: -8%; G9a inh: 11µM*; BAZ2B block: 40µM*

How did O=C(NCCN1CCCC1)c1ccccc1Cl do in these assays?
HP1b chromo inh: 19%; JMJD2A Tudor inh: -16%; Sfp inh: 16%; G9a inh: -42%; BAZ2B block: -4%

What do the screens show for `Cc1ccc(C(=O)NCC(c2cccs2)S(=O)(=O)c2cccs2)cc1` (configuration not stated)?
HP1b chromo inh: 32%; JMJD2A Tudor inh: -7%; G9a inh: 0%[59 µM]; BAZ2B block: 3%

What do the screens show for `O=S(=O)(c1ccc(Cl)cc1)N1CCN(Cc2ccc(O)c3ncccc23)CC1`?
HP1b chromo inh: 26%; JMJD2A Tudor inh: 56µM*; Sfp inh: 10%; G9a inh: -38%; BAZ2B block: 32µM*

What do the screens show for `Cc1ccc2c(c1)C(=O)c1c(C(=O)O)cccc1-2`?
HP1b chromo inh: -14%; JMJD2A Tudor inh: -18%[11.4 µM]; Sfp inh: 27%; G9a inh: -32%; BAZ2B block: -13%

How did Cc1ccc(CN2C(=O)CN(C3CCC(C)CC3)C(=O)C2c2ccc(F)cc2)cc1 (configuration not stated) do in these assays?
HP1b chromo inh: 27%; JMJD2A Tudor inh: -14%; G9a inh: 29%[59 µM]; BAZ2B block: 12%

Results for CC(=O)c1cccc(Nc2c3c(nc4nc(-c5cccs5)nn24)CCCC3)c1 ?
HP1b chromo inh: 22%[57 µM]; JMJD2A Tudor inh: -16%; G9a inh: -7%[59 µM]; BAZ2B block: -19%

How did CC1(C)CC(=O)C(C=Nc2ccc(O)c(N=CC3=C(O)CC(C)(C)CC3=O)c2)=C(O)C1 do in these assays?
HP1b chromo inh: 43%; JMJD2A Tudor inh: -27%; Sfp inh: 8%; G9a inh: 20µM*; BAZ2B block: -14%

Results for O=C(NNC(=O)c1cccs1)c1ccco1 ?
HP1b chromo inh: 35%; JMJD2A Tudor inh: -4%; Sfp inh: 89µM*; G9a inh: -4%; BAZ2B block: -9%

How did COc1cccc(CNc2ccc3c(c2)CCC3)c1 do in these assays?
HP1b chromo inh: -14%; JMJD2A Tudor inh: inconclusive; Sfp inh: -26%; G9a inh: 14µM*; BAZ2B block: inconclusive

How did CC(=O)C1=C(C)OC(N)=C(C#N)C1c1cccc([N+](=O)[O-])c1 (configuration not stated) do in these assays?
HP1b chromo inh: 7%; JMJD2A Tudor inh: -14%[11.4 µM]; Sfp inh: 7%; G9a inh: 45µM*; BAZ2B block: -34%

Results for O=C(CNC(=O)c1cc2c(n(-c3ccccc3)c1=O)CCCC2=O)c1ccccc1 ?
HP1b chromo inh: 20%; JMJD2A Tudor inh: 3%; Sfp inh: 17%; BAZ2B block: -6%

Results for COc1cc(S(=O)(=O)NCC2(N3CCCCC3)CCCCC2)ccc1NC(C)=O ?
HP1b chromo inh: 9%; JMJD2A Tudor inh: -18%; G9a inh: 8%; BAZ2B block: 11%

How did CCOC(=O)C1CCN(Cc2ccc(OC)c(C)c2OC)CC1 do in these assays?
HP1b chromo inh: inconclusive; JMJD2A Tudor inh: 1.1µM*; Sfp inh: 0%; G9a inh: inconclusive; BAZ2B block: 50µM*

Results for CC(C)C(=O)Nc1ccc(C(=O)NNC(=S)NC(=O)c2ccccc2[N+](=O)[O-])cc1 ?
HP1b chromo inh: 31%; JMJD2A Tudor inh: -15%; Sfp inh: 11%; G9a inh: 32%[12.7 µM]; BAZ2B block: 14%

How did COCCN1C(=O)N[C@@H](CCc2ccccc2)C(C(=O)OC)=C1C do in these assays?
Sfp inh: -6%

How did Cn1c(=O)[nH]c(=O)c2c1nc(SCCO)n2Cc1ccccc1Cl do in these assays?
HP1b chromo inh: -10%; JMJD2A Tudor inh: inconclusive; Sfp inh: -16%; G9a inh: 45µM*; BAZ2B block: -2%

How did Cn1c(=O)c2c(nc(NN=C3CCCC3)n2C)n(C)c1=O do in these assays?
HP1b chromo inh: 0%; JMJD2A Tudor inh: -27%; Sfp inh: 22µM*; G9a inh: 40µM*; BAZ2B block: inconclusive

How did CCc1cccc(NS(=O)(=O)c2c(C)nc3scc(C)n3c2=O)c1 do in these assays?
HP1b chromo inh: -17%; JMJD2A Tudor inh: -13%; Sfp inh: 16%; G9a inh: 28µM*; BAZ2B block: 8%

Results for CSc1ccccc1C(=O)OCC(=O)N1CCCCCC1 ?
HP1b chromo inh: 6%; JMJD2A Tudor inh: -8%

What do the screens show for `Cc1ccc(-n2ncc(C(=O)NCC3CCN(C4CCCC4)C3)c2C2CCN(C(=O)OC(C)(C)C)CC2)cc1` (configuration not stated)?
HP1b chromo inh: 47%; JMJD2A Tudor inh: -30%; Sfp inh: -8%; G9a inh: 71µM*; BAZ2B block: inconclusive

What do the screens show for `Cc1ccc(CNC(=O)c2ccc(N3CCc4ccccc43)c([N+](=O)[O-])c2)cc1`?
HP1b chromo inh: 32µM*; JMJD2A Tudor inh: 8.9µM*; Sfp inh: 24%; G9a inh: 8.9µM*; BAZ2B block: 10µM*

What do the screens show for `O=Nc1c(-c2ccccc2)cc2ccccn12`?
HP1b chromo inh: 7%; JMJD2A Tudor inh: -36%; Sfp inh: -10%; G9a inh: 40µM*; BAZ2B block: 79µM*

How did Oc1ccc(-c2nc3ccccc3s2)c(O)c1 do in these assays?
HP1b chromo inh: 84%; JMJD2A Tudor inh: 13%; Sfp inh: -17%; G9a inh: 14%; BAZ2B block: 15%

How did COC(=O)N1CCCc2cc(S(=O)(=O)N3CCN(c4ccccc4)CC3)ccc21 do in these assays?
HP1b chromo inh: 10%; JMJD2A Tudor inh: -22%; G9a inh: -29%[59 µM]; BAZ2B block: -26%
